The record followed here is PubChem BioAssay (EPA / NIEHS).

“And” between values parts separate entries of the source, which are not always exact repeats. Equal values may be shown once. The source holds several records for some structures; these can differ, active in one and inactive in another. The source made the active and inactive calls. The calls were made as follows: active = hit-call score of the fitted dose curve at least 0.9, where 1 is the maximum; inactive = score below 0.9.

Read-out in assay [1]: urokinase Plasminogen Activator (uPA), PLAU (gene 5328)
The assay can be described thus: BSK_BF4T_uPA: BioMAP Diversity Plus: BF4T Assay for urokinase Plasminogen Activator (uPA) Biomarker Activity (AID 2284275). The following applies: primary human bronchial epithelial cells with fibroblasts. The procedure, abridged: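 uPA levels measured by ELISA at 24 hours in BF4T cultures (bronchial epithelial cells plus dermal fibroblasts) and compared with DMSO; cytotoxicity tracked in parallel cultures by sulforhodamine B staining.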

Read-out in assay [2]: Matrix Metallopeptidase 9 (MMP9), MMP9 (gene 4318)
The assay can be described thus: BSK_BF4T_MMP9: BioMAP Diversity Plus: BF4T Assay for Matrix Metallopeptidase 9 (MMP9) Biomarker Activity (AID 2284276). The following applies: primary human bronchial epithelial cells with fibroblasts. In outline:
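MMP-9 levels were measured by ELISA after 24 h exposure of bronchial epithelial cell/dermal fibroblast co-cultures, with DMSO as baseline. Parallel cultures were stained with 0.1% SRB after TCA fixation, read at 560 nm, to flag overt cytotoxicity.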

Read-out in assay [3]: Interleukin-8 (IL8), CXCL8 (gene 3576)
The assay can be described thus: BSK_IMphg_IL8: BioMAP Diversity Plus: IMphg Assay for Interleukin-8 (IL8) Biomarker Activity (AID 2284277). As to conditions: primary human endothelial cells with macrophages. The procedure, abridged: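 IL-8 levels were measured by ELISA 24 h after dosing in primary human venular endothelial cell–macrophage cultures, referenced to DMSO; parallel SRB staining monitored overt cytotoxicity.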

Read-out in assay [4]: Intercellular Adhesion Molecule 1 (ICAM1), ICAM1 (gene 3383)
Kind of assay: BSK_BE3C_ICAM1: BioMAP Diversity Plus: BE3C Assay for Intercellular Adhesion Molecule 1 (ICAM1) Biomarker Activity (AID 2284278).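 As to outcome: cell-surface ICAM-1 protein level quantified by ELISA.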 As to conditions: primary human bronchial epithelial cells. In outline:
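ICAM-1 quantified by ELISA and fitted against DMSO baseline, 24 h post-dosing in BE3C cultures of primary human lung bronchial epithelial cells. Cytotoxicity checked in parallel cultures by total protein SRB staining.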

Read-out in assay [5]: Interferon-inducible T-cell alpha chemoattractant (ITAC), CXCL11 (gene 6373)
The assay can be described thus: BSK_BE3C_ITAC: BioMAP Diversity Plus: BE3C Assay for Interferon-inducible T-cell alpha chemoattractant (ITAC) Biomarker Activity (AID 2284279). As to conditions: primary human bronchial epithelial cells. In outline: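 BE3C cells (human primary bronchial epithelium), 24 h compound exposure, I-TAC by ELISA, DMSO = negative control/baseline, positive fitting direction.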

Read-out in assay [6]: Interleukin-8 (IL8), CXCL8 (gene 3576)
Kind of assay: BSK_BE3C_IL8: BioMAP Diversity Plus: BE3C Assay for Interleukin-8 (IL8) Biomarker Activity (AID 2284280). The following applies: primary human bronchial epithelial cells. The procedure, abridged: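 Primary human bronchial epithelial cells (BE3C system) were exposed to test chemical for 24 h, and IL-8 levels were then measured by ELISA. Activity was fitted in the positive (gain-of-signal) direction against a DMSO negative-control baseline.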

Read-out in assay [7]: Epidermal growth factor receptor (EGFR), EGFR (gene 1956)
Kind of assay: BSK_BE3C_EGFR: BioMAP Diversity Plus: BE3C Assay for Epidermal growth factor receptor (EGFR) Biomarker Activity (AID 2284281). As to conditions: primary human bronchial epithelial cells. In outline:
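Human primary bronchial epithelial cells were exposed to compound for 24 h, and cell-surface EGFR was then quantified by ELISA. Activity was fitted in the positive direction against the DMSO vehicle baseline.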

Read-out in assay [8]: KRT18 (gene 3875)
Kind of assay: BSK_BE3C_Keratin818: BioMAP Diversity Plus: BE3C Assay for Keratin 818 Biomarker Activity (AID 2284282). The following applies: primary human bronchial epithelial cells. The procedure, abridged: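 ELISA readout of Keratin 8/18 in human primary bronchial epithelial cultures after 24 h chemical exposure, DMSO baseline. Parallel SRB staining (0.1%, TCA-fixed, 560 nm) served as cytotoxicity check.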

Read-out in assay [9]: Matrix Metallopeptidase 9 (MMP9), MMP9 (gene 4318)
Kind of assay: BSK_BE3C_MMP9: BioMAP Diversity Plus: BE3C Assay for Matrix Metallopeptidase 9 (MMP9) Biomarker Activity (AID 2284283). The following applies: primary human bronchial epithelial cells. In outline: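 BE3C, human bronchial epithelial primary cells; 24 h post-dose; MMP-9 by ELISA; positive fit vs DMSO; SRB (0.1%, TCA-fixed, 560 nm) parallel cytotox.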

Read-out in assay [10]: Plasminogen activator inhibitor-1 (PAI1), SERPINE1 (gene 5054)
The assay can be described thus: BSK_CASM3C_PAI1: BioMAP Diversity Plus: CASM3C Assay for Plasminogen activator inhibitor-1 (PAI1) Biomarker Activity (AID 2284284).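 Also: PAI-1 protein level measured by ELISA 24 h after dosing.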 The following applies: primary human coronary artery smooth muscle cells.

On to `O=P(O)(O)CCC(F)(F)C(F)(F)C(F)(F)C(F)(F)C(F)(F)C(F)(F)C(F)(F)C(F)(F)F`, for which the outcome in assay [1], in assay [2], in [3], in [4], in assay [5] and in assay [6] was inactive. In addition, the outcome in assay [7], in assay [8], in assay [9] and in assay [10] was inactive. Further, the AC50 in [3] is 40.1 µM (active).

Consider `O=S(=O)(O)C(F)(F)C(F)(F)C(F)(F)C(F)(F)C(F)(F)C(F)(F)C(F)(F)C(F)(F)C(F)(F)C(F)(F)F`, for which the outcome in [1], in [2], in assay [3], in assay [4], in [5] and in assay [6] was inactive. Moreover, the outcome in [7] and in assay [10] was inactive. Besides, the AC50 in [3] is 12.2 µM (active); in [5], 21.8 µM (active); in assay [8], 21 µM (active) and 18 µM (active); in assay [9] it was 9.67 µM (active) and 13.3 µM (active).

Take `C=CC(=O)OCCC(F)(F)C(F)(F)C(F)(F)C(F)(F)C(F)(F)C(F)(F)C(F)(F)C(F)(F)F`: the result in assay [1], in [2], in assay [3], in assay [4], in assay [5] and in assay [6] was inactive. Moreover, the outcome in assay [7], in assay [8], in assay [9] and in [10] was inactive.

For `O=C1NS(=O)(=O)c2ccccc21`, the result in assay [4], in assay [5], in assay [6], in assay [7], in [8] and in [9] was inactive. The outcome in assay [10] was inactive.

Take `O=C(O)C(F)(F)OC(F)(F)C(F)(F)OC(F)(F)C(F)(F)OC(F)(F)C(F)(F)C(F)(F)C(F)(F)F`: the AC50 in [1] is 14.6 µM (active); in assay [2] it was 11.2 µM (active) and 8.88 µM (active); in assay [3], 54.2 µM (active) and 7.06 µM (active); in assay [4], 6.39 µM (active) and 5.8 µM (active); in [5], 5.77 µM (active) and 5.71 µM (active); in assay [6], 6.28 µM (active) and 6.03 µM (active). Besides, the half-maximal activity concentration (AC50) in assay [8] is 3.28 µM (active) and 2.7 µM (active); in [9], 5.94 µM (active) and 4.69 µM (active). In addition, the result in assay [1], in assay [7] and in assay [10] was inactive.

Consider `Oc1ccc(Cc2ccccc2O)cc1`, for which the result in [4], in assay [5], in assay [6], in assay [7], in [8] and in assay [9] was inactive. Also, the outcome in [10] was inactive.

For `O=C(O)CCC(F)(F)C(F)(F)C(F)(F)C(F)(F)C(F)(F)C(F)(F)F`, the result in [1], in assay [2], in [4], in assay [5], in assay [6] and in assay [7] was inactive. The outcome in [8], in [9] and in assay [10] was inactive. Moreover, the half-maximal activity concentration (AC50) in [3] is 14.2 µM (active) and 23 µM (active) and 17.1 µM (active).

`CN(CCO)S(=O)(=O)C(F)(F)C(F)(F)C(F)(F)C(F)(F)C(F)(F)C(F)(F)C(F)(F)C(F)(F)F`: the outcome in assay [1], in [2], in assay [3], in assay [4], in assay [5] and in [6] was inactive. Besides, the result in assay [7], in [8], in assay [9] and in [10] was inactive.

`CCCCCCCCCCCC`: the AC50 in [4] is 7.01 µM (active) and 6.7 µM (active); in [5], 8.03 µM (active) and 6.71 µM (active); in assay [6] it was 9.52 µM (active); in assay [7], 5.07 µM (active); in assay [8], 5.09 µM (active); in assay [9], 9.27 µM (active) and 9.14 µM (active). Moreover, the outcome in assay [6], in assay [7], in assay [8] and in assay [10] was inactive.

On to `Oc1c(Cl)cc(Cl)cc1Sc1cc(Cl)cc(Cl)c1O`, for which the AC50 is 5.56 µM (active) and 6.58 µM (active) in assay [4]; 3.3 µM (active) and 3.57 µM (active) in assay [5]; 11.7 µM (active) and 11.1 µM (active) in assay [6]; 4.89 µM (active) and 4.9 µM (active) in assay [7]; 9.64 µM (active) and 7.03 µM (active) in [8]; 2.09 µM (active) and 1.25 µM (active) in [9]. In addition, the AC50 in [10] is 18.3 µM (active). Also, the result in assay [10] was inactive.

For `O=C(CC(=O)C(F)(F)C(F)(F)C(F)(F)F)c1cccs1`, the AC50 in [1] is 46.4 µM (active) and 35.8 µM (active); in assay [2], 28.8 µM (active) and 22.4 µM (active); in assay [3], 22.4 µM (active); in assay [4], 42.2 µM (active) and 35.1 µM (active); in [5] it was 24.7 µM (active) and 24.1 µM (active); in assay [6], 48.2 µM (active) and 55.2 µM (active). For the same compound, the AC50 in [7] was 30 µM (active) and 20.5 µM (active); in assay [8], 10.8 µM (active) and 14.7 µM (active); in [9], 18.5 µM (active). For the same compound, the outcome in assay [3] and in [10] was inactive.

With `O=C(O)CCC(F)(F)C(F)(F)C(F)(F)C(F)(F)C(F)(F)F`, the outcome in assay [1], in assay [2], in assay [3], in [4], in [5] and in assay [6] was inactive. Also, the outcome in [7], in assay [8], in assay [9] and in assay [10] was inactive.

`O=P(O)(O)CCC(F)(F)C(F)(F)C(F)(F)C(F)(F)C(F)(F)C(F)(F)F`: the result in assay [1], in assay [2], in assay [3], in [4], in [5] and in [6] was inactive. For the same compound, the outcome in assay [7], in assay [8], in [9] and in assay [10] was inactive.

As to `CN(Cc1cnc2nc(N)nc(N)c2n1)c1ccc(C(=O)N[C@@H](CCC(=O)O)C(=O)O)cc1`, the outcome in [1], in assay [2], in assay [3], in assay [4], in [5] and in [6] was inactive. Moreover, the outcome in assay [7], in assay [8], in assay [9] and in [10] was inactive.

On to `OCC(F)(F)C(F)(F)C(F)(F)C(F)(F)C(F)(F)C(F)(F)C(F)(F)C(F)(F)C(F)(F)C(F)(F)C(F)(F)F`, for which the result in assay [1], in assay [2], in assay [3], in [4], in assay [5] and in assay [6] was inactive. Also, the result in [7], in assay [8] and in assay [10] was inactive. The AC50 in assay [3] is 0.216 µM (active); in [6], 0.224 µM (active); in assay [9] it was 229 nM (active) and 222 nM (active).
